# Assay outcomes: PubChem, NMMLSC
# This is a sample that favours compounds with a hit; in the whole collection about 3.5% have one here.
# Anthrax LF inh2: blocks Bacillus anthracis lethal factor protease. multiplex microsphere protease cleavage assay, LF. inhibition, % at 10 µM. actives 0.12% (n = 360,000). P15917. AID 588501; also: plate controls were buffer without enzyme for full effect and enzyme alone for no effect
# Target sequence (P15917 whole entry, looked up): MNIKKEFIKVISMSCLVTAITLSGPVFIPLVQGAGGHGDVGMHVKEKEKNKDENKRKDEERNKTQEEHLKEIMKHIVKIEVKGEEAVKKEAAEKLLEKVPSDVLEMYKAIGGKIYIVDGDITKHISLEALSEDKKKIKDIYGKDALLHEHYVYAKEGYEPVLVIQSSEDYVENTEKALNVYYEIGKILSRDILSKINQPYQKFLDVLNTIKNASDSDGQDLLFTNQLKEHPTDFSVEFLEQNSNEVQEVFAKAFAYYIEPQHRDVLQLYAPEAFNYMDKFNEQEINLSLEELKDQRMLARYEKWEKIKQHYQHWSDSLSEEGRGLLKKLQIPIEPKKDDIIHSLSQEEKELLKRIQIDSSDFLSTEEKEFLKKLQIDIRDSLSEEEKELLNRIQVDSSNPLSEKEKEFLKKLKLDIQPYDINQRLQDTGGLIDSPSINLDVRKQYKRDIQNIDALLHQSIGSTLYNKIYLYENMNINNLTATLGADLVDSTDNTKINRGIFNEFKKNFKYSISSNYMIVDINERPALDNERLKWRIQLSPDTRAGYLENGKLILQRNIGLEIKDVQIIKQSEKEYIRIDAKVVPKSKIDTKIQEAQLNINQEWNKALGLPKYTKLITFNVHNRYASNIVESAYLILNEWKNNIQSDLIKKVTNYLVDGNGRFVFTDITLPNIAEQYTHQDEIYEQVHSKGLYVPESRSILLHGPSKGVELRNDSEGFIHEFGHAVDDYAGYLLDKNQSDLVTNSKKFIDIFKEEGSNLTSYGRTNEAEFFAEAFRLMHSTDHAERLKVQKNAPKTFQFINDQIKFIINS
# BoNT F protease: BoNT F light chain protease inhibition. Multiplex microsphere protease cleavage assay, flow cytometry. inhibition, % at 10 µM. actives 0.22% (n = 360,000); in the data active = inhibition above about 35%, passing the limit was not always enough; inconclusive = no clear call, values can overlap the other calls; also: plate controls were buffer without enzyme for full effect and enzyme alone for no effect
# BoNT A protease: inhibitors of Botulinum neurotoxin A light chain protease | multiplex microsphere protease substrate cleavage, flow cytometry | inhibition, % at 10 µM | actives 0.17% (n = 360,000); also: plate controls were buffer without enzyme for full effect and enzyme alone for no effect
# Bead autofluor: counter-screen for toxin protease inhibitors: compound fluorescence. compound autofluorescence counterscreen, microsphere flow cytometry; active compounds read high. fluorescence intensity (concentration not given with the values). actives 3.1% (n = 360,000); in the data active = fluorescence intensity above about 16000; inconclusive = no clear call, values can overlap the other calls
# * marks the source's active call; other numbers are inactive results; u = inconclusive. Rule as the data show it, unless noted: active = inhibition above about 30%; inconclusive = no clear call, values can overlap the other calls; inactive = below that.
SMILES,Anthrax LF inh2,BoNT F protease,BoNT A protease,Bead autofluor
CCOC(=O)CC(=O)CSc1nc(N)c(C#N)c(-c2ccc(Cl)cc2)c1C#N,-3.9,-3.8,-2.2,16851*
Cc1cc(-n2nc(C)cc2C)n2nc(C)c(-c3ccc(Cl)cc3)c2n1,-20.2,17.5,13.3,17908*
COCCOc1ccc(C(F)(F)F)cc1NC(=O)c1ccccc1,-0.5,0.8,0.2,2562
O=C(Nc1c(Cl)cc(Cl)cc1-c1nc2ccccc2s1)c1ccc(Br)o1,-0.1,-5.5,u,17431*
O=C(Cn1ccc2ccccc2c1=O)NCCC(=O)Nc1ccc2c(c1)OCCO2,-5.6,-1.8,u,20380*
O=C(c1ccccc1Cl)N1CCc2ccccc2C1,-2.4,-7.4,-5.2,17580*
CC1Oc2ccccc2N(CC(=O)Nc2ccc3c(c2)OCCO3)C1=O (stereo not drawn),-2.9,-4.4,-1.1,11423
O=S(=O)(Cc1ccccc1)NCc1ccccn1,3.2,1.0,-1.2,21025*
COc1ccc(C(=O)NCc2ccccc2CN2CCCC2)cc1S(=O)(=O)Nc1ccc(C)cc1,u,u,-19.7,u
COC(=O)CC1SC(=O)NC1=Nc1ccc(C)cc1 (stereo not drawn),-2.2,-1.7,-0.3,8879
COc1ccc(S(=O)(=O)NCCOc2ccccc2)cc1-n1cnnn1,4.7,0.7,-0.8,4706
COc1cc(/C=C/C(=O)c2ccc(Cl)s2)cc(OC)c1O,6.1,-3.3,u,21357*
CCCC(=O)NCC(c1cccs1)S(=O)(=O)c1ccc(C)cc1 (stereo not drawn),0.9,2.9,0.0,5899
COc1ccc(Cl)cc1NC(=O)CCc1nnc2ccc(N3CCN(C)CC3)nn12,-2.3,3.8,-1.2,4495
Cc1cc(C)cc(Oc2nn[nH]n2)c1,1.2,-3.8,-0.6,24301*
CC(C)(C)C(=O)Nc1ccc(C(=O)Nc2cccnc2)cc1,-3.0,-0.1,-2.1,23774*
COC(=O)c1sccc1-c1ccc(C(=O)Nc2cccnc2)o1,-9.2,2.2,1.7,21993*
Cc1cccc(OCCCc2c(C)n[nH]c2C)c1,0.0,0.8,u,22053*
O=C(COC(=O)c1cccnc1)c1ccc(Cl)cc1,0.0,0.0,0.2,19665*
COc1ccc(-n2c(O)c(C(C)=NCCCn3ccnc3)c(=O)[nH]c2=O)cc1,0.9,-5.9,-2.4,17270*
Cc1cc(C)c(S(=O)(=O)N2CCN(C(=O)c3ccccc3OCc3c(C)noc3C)CC2)c(C)c1,-4.4,-1.4,0.1,3626
CCS(=O)(=O)N1CCCC(c2nc(-c3cccc(OC)c3)no2)C1 (stereo not drawn),-1.6,0.3,-0.8,23563*
COCCNC(=O)c1cc(-c2cccnc2)nc2ccc(Br)cc12,-0.8,1.0,0.7,23362*
COc1ccc(NC(=O)C2CCCCN2S(=O)(=O)c2ccc(F)cc2)cc1 (stereo not drawn),-2.4,-4.4,0.5,4260
CN(CCc1ccccn1)Cc1ccc(Cl)c(Cl)c1,7.1,u,-4.4,4055
SMILES,Anthrax LF inh2,BoNT F protease,BoNT A protease,Bead autofluor
CC(=O)Nc1cc(-c2ccc(N(C)C)cc2)cn2c(-c3ccc(F)c(Cl)c3)cnc12,-5.8,-1.8,-0.4,2973
Cc1ccc2[nH]c(=O)c(N3CCOCC3)c(-c3ccccc3)c2c1,-3.1,-7.8,u,25661*
COc1cccc(C(=O)N(CN2CCCC2=O)c2cc(C)on2)c1,1.1,-0.7,u,22265*
CCc1c(C)c2cc(Cl)c(O)c(CN(C)C)c2oc1=O,0.7,-6.7,u,17210*
CC(=O)c1cc(NC(=O)c2ccc(C)cc2)c(=O)oc1/C=C/N(C)C,-5.4,-9.3,-0.2,4103
COc1cccc2c1C1COC3C4CC(C(=O)O)C(C(C2)N13)N4C (stereo not drawn),-6.6,0.3,-0.2,3675
COc1cccc(NC(=O)C(C#N)Cc2ccncc2)c1 (stereo not drawn),0.7,9.6,6.0,19544*
CN=C(Nc1cc(C)nn1-c1ccccc1)c1ccccc1,-2.0,-0.2,0.2,6841
Cc1ncsc1C(=O)N1N=C2/C(=C/c3ccccc3)CCCC2C1c1ccccc1 (stereo not drawn),-5.0,3.6,-0.2,7965
O=C(COc1ccc(Cl)cc1)Nc1cc(NC(=O)COc2ccc(Cl)cc2)cc(C(=O)O)c1,-8.2,0.3,-3.8,4225
Cc1cc(C(=O)Nc2cccnc2)cs1,2.4,1.4,1.5,23010*
COc1ccc(N2CC2c2ccncc2)cc1 (stereo not drawn),3.2,-5.0,-0.3,3581
CCOC(=O)C1=CNS(=O)(=O)NC1c1ccc(OC(C)=O)cc1 (stereo not drawn),-5.8,1.9,-0.6,3940
CSc1ccccc1NC(=O)c1ccc(N2CCCC2=O)cc1,8.7,-2.1,-0.1,3100
Cn1nc(-c2ccccc2)nc1-c1ccccc1,-5.8,-9.2,-0.5,3110
CC(C)CCNC(=O)CN(CCN1CCOCC1)C(=O)Cn1nnc(-c2ccc(F)cc2)n1,-1.4,-1.2,-1.7,22983*
COC(=O)c1ccc(NC(=O)c2ccccc2SC)cc1,-2.4,-2.1,-2.6,16827*
COc1cccc(-c2nnc(SCC(=O)Nc3ccc(OC)c(OC)c3)n2N)c1,-1.3,-4.5,-1.5,23134*
Cc1nnc2n1N=C(c1ccc(F)cc1F)CS2,4.8,-0.9,0.3,3688
CCOC(=O)C1CCN(C(=S)Nc2cc(OC)c(OC)cc2C(=O)OC)CC1,0.7,1.1,0.3,20685*
CCOC(=O)C1=CNS(=O)(=O)NC1c1ccc(C(F)(F)F)cc1 (stereo not drawn),2.5,1.3,0.2,3351
O=S(=O)(Cc1ccccc1)Nc1ccccc1,8.9,-13.4,0.2,3618
COc1cc(Br)cc(Br)c1OCC(=O)N/N=C/c1c(C)n(C)n(-c2ccccc2)c1=O,-1.4,9.0,2.4,5093
CC1Oc2ccccc2N(CC(=O)N2CCCc3ccccc32)C1=O (stereo not drawn),-16.5,12.7,11.4,18633*
O=C(CCC(=O)NC1CCN(Cc2ccccc2)CC1)NCc1ccco1,-1.3,-1.6,u,23478*
SMILES,Anthrax LF inh2,BoNT F protease,BoNT A protease,Bead autofluor
Cc1ccc(-n2c(SCC(=O)Nc3ccc(C(=O)O)cc3)nnc2-c2ccncc2)cc1,1.6,-3.2,-0.8,4746
CCCCC1CCC(C(=O)Nc2ccc(S(=O)(=O)Nc3nccs3)cc2)CC1 (stereo not drawn),-1.8,-3.7,u,24211*
CC(C)CCn1c(SCC(=O)NC2CC2)nc2cc(Cl)ccc2c1=O,0.2,5.1,0.9,4501
Cn1c(C(=O)Nc2ccc3c(c2)OCO3)cc2sccc21,-4.3,-19.8,0.6,11702
N#Cc1c(F)cccc1NCCCn1ccnc1,-10.6,u,3.1,3221
COC(=O)CC1SC(=O)NC1=Nc1ccccc1 (stereo not drawn),1.2,-0.4,0.6,23324*
O=C1CCC(C(=O)Nc2ccc([N+](=O)[O-])cc2)N1 (stereo not drawn),-3.0,5.5,3.6,4721
O=C1C(=O)N(c2ccccn2)C(c2cccc(F)c2)/C1=C(/O)c1ccccc1 (stereo not drawn),-2.0,7.7,2.7,3463
O=C1c2ccccc2C(=O)N1CCCn1ccnc1,13.3,u,0.7,3039
